Laboratory results taken from PubChem BioAssay (NCI).
Several values for one entry are separate records, joined by “and”; a condition that tells them apart may be missing. Equal entries are not always repeated. This is part of a sample that, as a whole, favours compounds with a hit. Of some 83,000 tested, about 20% had one in any assay.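 Compound tested at a single concentration for 48 hours in 96-well plates; a percent growth value below 10 was scored as active.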 Activity calls are given as the source filed them.

Legend:
Test in all cases: NCI-60 one-dose screen, 48 h (100 = growth as untreated, 0 = no growth, -100 = all killed)
Conditions in all cases: 10 µM unless noted
NCI-H23 lung = test system: NCI-H23 lung
NCI-H226 lung = test system: NCI-H226 lung
NCI-H322M lung = test system: NCI-H322M lung
HOP-62 NSCLC = test system: HOP-62 NSCLC
NCI-H460 lung = test system: NCI-H460 lung
HOP-92 NSCLC = test system: HOP-92 NSCLC
NCI-H522 lung = test system: NCI-H522 lung
A549/ATCC NSCLC = test system: A549/ATCC NSCLC
786-0 renal = test system: 786-0 renal
COLO 205 colon = test system: COLO 205 colon
DU-145 prostate = test system: DU-145 prostate
K-562 leukemia = test system: K-562 leukemia
MALME-3M melanoma = test system: MALME-3M melanoma
MDA-MB-231 breast = test system: MDA-MB-231 breast
RXF 393 renal = test system: RXF 393 renal
SF-268 CNS = test system: SF-268 CNS
SF-295 CNS = test system: SF-295 CNS
SF-539 CNS = test system: SF-539 CNS
UACC-257 melanoma = test system: UACC-257 melanoma
M14 melanoma = test system: M14 melanoma

Measured: growth

O=C(NN1C(=O)/C(=C/C=C/c2ccc([N+](=O)[O-])o2)SC1=S)c1ccc(O)cc1
active: NCI-H23 lung -85.7% | NCI-H226 lung -86.3% | NCI-H322M lung -78.5% | HOP-62 NSCLC -99.5% | NCI-H460 lung -54% | HOP-92 NSCLC -81% | NCI-H522 lung -98.1% | A549/ATCC NSCLC -81.5% | 786-0 renal -90.4% | COLO 205 colon -94.8% | DU-145 prostate -100% | K-562 leukemia 0.602% | MALME-3M melanoma -97.9% | MDA-MB-231 breast -95.9% | RXF 393 renal -86.2% | SF-268 CNS -74.3% | SF-295 CNS -85.6% | SF-539 CNS -100% | UACC-257 melanoma -90.4% | M14 melanoma -81.9%

COc1ccc2[nH]c(O)c(N=Nc3nc(-c4ccc(C#N)cc4)cs3)c2c1
inactive: NCI-H23 lung 55.9% | NCI-H226 lung 98.4% | NCI-H322M lung 83.9% | HOP-62 NSCLC 77.5% | NCI-H460 lung 29.2% | HOP-92 NSCLC 25.1% | NCI-H522 lung 65.4% | A549/ATCC NSCLC 51.8% | COLO 205 colon 86% | DU-145 prostate 52.9% | K-562 leukemia 67.7% | MALME-3M melanoma 15.1% | MDA-MB-231 breast 59.7% | RXF 393 renal 38% | SF-268 CNS 82.6% | SF-295 CNS 68.8% | SF-539 CNS 48.9% | UACC-257 melanoma 70.6% | M14 melanoma 82.3%
active: 786-0 renal -73.4%

N#Cc1ccc(C(=O)CSc2nc3c(c(Nc4ccc(S(N)(=O)=O)cc4)n2)CCC3)cc1
active: NCI-H23 lung -0.896% | HOP-62 NSCLC 1.39% | 786-0 renal -22.3% | MDA-MB-231 breast -14.3% | RXF 393 renal -18.1%
inactive: NCI-H226 lung 54.1% | NCI-H322M lung 75.3% | NCI-H460 lung 39.6% | HOP-92 NSCLC 14.1% | NCI-H522 lung 44.6% | A549/ATCC NSCLC 50% | COLO 205 colon 87.2% | DU-145 prostate 51.1% | K-562 leukemia 55.2% | MALME-3M melanoma 48.8% | SF-268 CNS 38.3% | SF-295 CNS 80.4% | SF-539 CNS 16.2% | UACC-257 melanoma 102% | M14 melanoma 78.1%

Cc1ccccc1Nc1nnc(-c2c[nH]c3ccccc23)o1
active: NCI-H522 lung -23.2% | COLO 205 colon -32.7% | K-562 leukemia 7.28% | RXF 393 renal -4.44% | SF-295 CNS 8.71% | SF-539 CNS -25.9% | M14 melanoma 6.24%
inactive: NCI-H23 lung 28.1% | NCI-H226 lung 43.9% | NCI-H322M lung 38.2% | HOP-62 NSCLC 24.8% | HOP-92 NSCLC 29.1% | A549/ATCC NSCLC 40.3% | 786-0 renal 40% | DU-145 prostate 26.4% | MALME-3M melanoma 33.5% | MDA-MB-231 breast 26.9% | SF-268 CNS 59% | UACC-257 melanoma 49.7%

CC(=O)C[n+]1cccc2c3ccccc3ccc21
inactive: NCI-H23 lung 85.4% | NCI-H226 lung 97% | NCI-H322M lung 89.7% | HOP-62 NSCLC 109% | NCI-H460 lung 82.4% | HOP-92 NSCLC 85.2% | NCI-H522 lung 82.7% | A549/ATCC NSCLC 56.9% | 786-0 renal 94.8% | COLO 205 colon 70.5% | DU-145 prostate 105% | K-562 leukemia 69% | MALME-3M melanoma 63.5% | MDA-MB-231 breast 85.7% | RXF 393 renal 46.3% | SF-268 CNS 66.5% | SF-295 CNS 93.9% | SF-539 CNS 89.6% | UACC-257 melanoma 48.8% | M14 melanoma 98.7%

CCOC(=O)/C(F)=C/C1CC1C1CCN(C(=O)OC(C)(C)C)CC1 (configuration not stated)
inactive: NCI-H23 lung 93.8% | NCI-H226 lung 95.2% | NCI-H322M lung 102% | HOP-62 NSCLC 118% | HOP-92 NSCLC 119% | NCI-H522 lung 104% | A549/ATCC NSCLC 78.4% | 786-0 renal 105% | COLO 205 colon 72.4% | DU-145 prostate 73.2% | K-562 leukemia 76.1% | MALME-3M melanoma 94% | MDA-MB-231 breast 99.3% | RXF 393 renal 105% | SF-268 CNS 98.6% | SF-295 CNS 99.3% | SF-539 CNS 103% | UACC-257 melanoma 111% | M14 melanoma 106%

Nc1cccc(-n2c(COc3ccc(I)cc3)nc3ccccc32)c1
inactive: NCI-H23 lung 75.6% and 99.5% | NCI-H226 lung 57.2% and 109% | NCI-H322M lung 94.4% and 96.2% | HOP-62 NSCLC 86.9% and 103% | NCI-H460 lung 86.2% and 108% | HOP-92 NSCLC 63.3% and 113% | NCI-H522 lung 81.5% and 107% | A549/ATCC NSCLC 104% | 786-0 renal 106% and 102% | COLO 205 colon 81.4% and 109% | DU-145 prostate 96.2% and 95.5% | K-562 leukemia 61.5% and 99.3% | MALME-3M melanoma 82.2% and 96.1% | MDA-MB-231 breast 56% and 102% | RXF 393 renal 82.3% and 106% | SF-268 CNS 74.4% and 96.5% | SF-295 CNS 89.8% and 101% | SF-539 CNS 79.7% and 97.7% | UACC-257 melanoma 99% and 101% | M14 melanoma 91.5% and 108%

Cc1nc2sccn2c1-c1nnc(SCc2ccccc2)o1
inactive: NCI-H23 lung 86.1% | NCI-H226 lung 75.5% | NCI-H322M lung 90.4% | HOP-62 NSCLC 99.9% | NCI-H460 lung 99.6% | HOP-92 NSCLC 71.9% | NCI-H522 lung 78.2% | A549/ATCC NSCLC 91.2% | 786-0 renal 76.1% | COLO 205 colon 112% | DU-145 prostate 96.6% | K-562 leukemia 75.8% | MALME-3M melanoma 106% | MDA-MB-231 breast 98.6% | RXF 393 renal 78.9% | SF-268 CNS 105% | SF-295 CNS 82.5% | SF-539 CNS 93.4% | UACC-257 melanoma 94% | M14 melanoma 96.7%

COc1ccc(N=Nc2c(N)nn3c(N)c(C#N)c(-c4ccc(F)cc4)nc23)cc1
active: HOP-92 NSCLC -3.02% | MDA-MB-231 breast -9.82% | SF-539 CNS -5.21%
inactive: NCI-H23 lung 39.7% | NCI-H226 lung 55% | NCI-H322M lung 77% | HOP-62 NSCLC 59.6% | NCI-H522 lung 40.7% | A549/ATCC NSCLC 86.8% | 786-0 renal 32% | COLO 205 colon 105% | DU-145 prostate 58.8% | K-562 leukemia 68.6% | MALME-3M melanoma 48.7% | RXF 393 renal 35.1% | SF-268 CNS 61.2% | SF-295 CNS 63% | UACC-257 melanoma 105% | M14 melanoma 80.2%

O=C(CSc1nnc(-c2ccc(-c3nc4ccccc4[nH]3)cc2)o1)Nc1ccc(Br)cc1
inactive: NCI-H226 lung 74.4% | NCI-H322M lung 36.8% | NCI-H522 lung 12.8% | COLO 205 colon 51.7% | DU-145 prostate 13.8% | K-562 leukemia 11% | MALME-3M melanoma 31.9% | SF-268 CNS 48.7% | SF-295 CNS 53.8% | UACC-257 melanoma 61.9%
active: NCI-H23 lung 1.35% | HOP-62 NSCLC 3.07% | NCI-H460 lung -55.2% | HOP-92 NSCLC 9.82% | A549/ATCC NSCLC 0.989% | 786-0 renal -40.9% | MDA-MB-231 breast -29.1% | RXF 393 renal -62% | SF-539 CNS -89.8% | M14 melanoma -0.614%

Fc1ccc(N2CC(Cn3c(C(F)(F)F)cc4c(Cl)ncnc43)C2)c(F)c1
active: NCI-H23 lung -76% | NCI-H460 lung -72.9% | HOP-92 NSCLC -7.85% | NCI-H522 lung 9.73% | DU-145 prostate -6.58% | K-562 leukemia -57% | MDA-MB-231 breast -81.9% | RXF 393 renal -51.1% | SF-268 CNS -42% | M14 melanoma -60.9%
inactive: NCI-H226 lung 116% | NCI-H322M lung 45.7% | HOP-62 NSCLC 46.8% | A549/ATCC NSCLC 108% | 786-0 renal 79.2% | COLO 205 colon 65% | MALME-3M melanoma 89.7% | SF-295 CNS 87.8% | SF-539 CNS 50.2% | UACC-257 melanoma 11.4%

COc1ccc(N=Nc2c(N)nn3c(-c4ccc5c(c4)C=S=C5)ccnc23)cc1
active: HOP-92 NSCLC 4.83% | NCI-H522 lung -12.6%
inactive: NCI-H23 lung 27% | NCI-H226 lung 22.8% | NCI-H322M lung 49.1% | HOP-62 NSCLC 42.5% | NCI-H460 lung 35.3% | A549/ATCC NSCLC 43% | 786-0 renal 55.7% | COLO 205 colon 54.8% | DU-145 prostate 35.4% | K-562 leukemia 15.4% | MALME-3M melanoma 43.9% | MDA-MB-231 breast 25% | RXF 393 renal 12.2% | SF-268 CNS 67.7% | SF-295 CNS 33.8% | SF-539 CNS 22.6% | UACC-257 melanoma 85.3% | M14 melanoma 58.9%

CC(C)(C)C(=O)C1CC(C#N)=C2C=Cc3c(ccc4ccccc34)N21 (configuration not stated)
inactive: NCI-H23 lung 89.2% | NCI-H226 lung 77% | NCI-H322M lung 101% | HOP-62 NSCLC 88.3% | NCI-H460 lung 97.8% | HOP-92 NSCLC 70.7% | NCI-H522 lung 83.9% | A549/ATCC NSCLC 81.2% | 786-0 renal 76.6% | COLO 205 colon 93.6% | DU-145 prostate 102% | K-562 leukemia 85.4% | MALME-3M melanoma 102% | MDA-MB-231 breast 80.7% | RXF 393 renal 91.8% | SF-268 CNS 83.1% | SF-295 CNS 83.4% | SF-539 CNS 67.4% | UACC-257 melanoma 84.7% | M14 melanoma 105%

CC(C)C[C@H](NC(=O)CNC(=O)C[C@H]1O[C@@H]2OC3(C)CC[C@H]4[C@H](C)CC[C@@H]([C@H]1C)[C@@]24O3)B(O)O
inactive: NCI-H322M lung 54.4% | A549/ATCC NSCLC 27.9% | 786-0 renal 16% | COLO 205 colon 29.5% | DU-145 prostate 42%
active: NCI-H23 lung -37.1% | NCI-H226 lung -36.2% | HOP-62 NSCLC -3.39% | NCI-H460 lung 9.47% | HOP-92 NSCLC -18.8% | NCI-H522 lung -74.3% | K-562 leukemia 8% | MALME-3M melanoma -71.9% | MDA-MB-231 breast -80.9% | RXF 393 renal -78.5% | SF-268 CNS -22.4% | SF-295 CNS -61.3% | SF-539 CNS -93.6% | UACC-257 melanoma -52.1% | M14 melanoma -45.8%
